Laboratory results as given in PubChem BioAssay (EPA / NIEHS).
Active and inactive are the calls of the source. The calls were made as follows: active = hit-call score of the fitted dose curve at least 0.9, where 1 is the maximum; inactive = score below 0.9.

Key:
[1] = APR_HepG2_P-H2AX_72hr: Apredica 72-hour HepG2 Assay for H2AX Phosphorylation (AID 2282916); details: imaging, actives raise or lower the signal;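 also: phospho-histone H2A.x immunostain intensity per cell marking DNA damage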
Summary of the method: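 Phospho-histone H2A.x immunofluorescence, multiplexed with Hoechst and c-Jun, quantified by high-content imaging. Compounds applied to HepG2 for 72 h across ten concentrations (0.39–200 uM, 0.5% DMSO), in duplicate; DMSO baseline.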

[2] = APR_HepG2_MitoMembPot_72hr: Apredica 72-hour HepG2 Assay for Mitochondrial Membrane Potential (AID 2282917); details: imaging, actives raise or lower the signal
Summary of the method: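 Membrane potential read by MitoTracker Red CMXRos (250 nM, 30 min, pre-fixation) fluorescence imaging of HepG2 after 72 hr exposure. Ten concentrations, 0.39–200 uM, duplicate wells, 0.5% DMSO; fitted in both directions against DMSO baseline.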

[3] = APR_HepG2_MitoticArrest_72hr: Apredica 72-hour HepG2 Assay for Mitotic Arrest (AID 2282918); details: high-content imaging, actives raise or lower the signal
Summary of the method: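 Mitotic arrest in HepG2 is scored from phospho-histone H3 staining after 72 hr dosing across 0.39–200 uM, with DMSO at 0.5% v/v. Nuclei are identified by Hoechst 33342 and fluorescence intensity is quantified per cell.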

[4] = APR_HepG2_MicrotubuleCSK_72hr: Apredica 72-hour HepG2 Assay for Microtubule CSK Stabilty (AID 2282919); details: HepG2 microtubule cytoskeleton, high-content imaging, actives raise or lower the signal
Summary of the method: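 High-content imaging of alpha-tubulin staining in fixed HepG2 cells after 72 hr treatment with ten concentrations from 0.39 to 200 uM (0.5% DMSO). Fitting was bidirectional against DMSO; taxol served as positive control.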

[5] = APR_HepG2_P-H2AX_24hr: Apredica 24-hour HepG2 Assay for H2AX Phosphorylation (AID 2282920); details: high-content imaging, actives raise or lower the signal
Summary of the method: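 Signal comes from a FITC-labeled secondary detecting phospho-histone H2A.x in fixed HepG2 cells, quantified by automated imaging at 20x. Dosing ran 24 hr across 0.39–200 uM with 0.5% v/v DMSO.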

[6] = APR_HepG2_StressKinase_72hr: Apredica 72-hour HepG2 Assay for Stress Kinase (AID 2282921); details: HepG2 stress kinase (phospho-c-Jun) imaging, actives raise or lower the signal
Summary of the method: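 Stress kinase signal is phospho-c-Jun immunofluorescence (1:500 primary, Cy3 secondary) in fixed, permeabilized human HepG2 cells imaged at 20x. Exposure lasted 72 hr over ten concentrations from 0.39 to 200 uM, 0.5% DMSO, in duplicate. Bidirectional fit versus DMSO.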

[7] = APR_HepG2_StressKinase_24hr: Apredica 24-hour HepG2 Assay for Stress Kinase (AID 2282922); details: HepG2 stress kinase (phospho-c-Jun) imaging, actives raise or lower the signal
Summary of the method: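 High-content imaging of phospho-c-Jun immunofluorescence in fixed, permeabilized HepG2 cells after 24 h dosing. Ten concentrations, 0.39 to 200 uM, run in duplicate at 0.5% v/v DMSO; gain or loss of signal versus DMSO.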

[8] = APR_HepG2_p53Act_72hr: Apredica 72-hour HepG2 Assay for p53 Activation (AID 2282923); details: high-content imaging, actives raise or lower the signal;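 also: average cellular p53 protein immunofluorescence intensity in HepG2 cells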
Summary of the method: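 After 72 h with compound (ten points, 0.39 to 200 uM, final DMSO 0.5% v/v), fixed HepG2 cells were labelled with sheep anti-p53 and Hoechst 33342 and imaged; gain or loss versus DMSO scored.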

[9] = APR_HepG2_MitoMass_72hr: Apredica 72-hour HepG2 Assay for Mitochondrial Mass (AID 2282924); details: high-content imaging, actives raise or lower the signal;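 also: MitoTracker Red CMXRos stain intensity per cell imaged as mitochondrial mass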
Summary of the method: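 Readout is imaged MitoTracker Red (250 nM, 30 min, pre-fixation) signal, fitted bidirectionally against DMSO baseline. Human HepG2 liver cells received compound 0.39–200 uM in duplicate for 72 hr, final DMSO 0.5%.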

[10] = APR_HepG2_NuclearSize_72hr: Apredica 72-hour HepG2 Assay for Nuclear Size (AID 2282925); details: high-content imaging, actives raise or lower the signal
Summary of the method: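 Nuclear size was read by high-content imaging of Hoechst 33342 stain after formaldehyde fixation. Compounds ran 72 h on HepG2 at 0.39 to 200 uM, with final DMSO 0.5% v/v. Curves fitted both directions relative to DMSO control.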

[11] = ATG_CRE_CIS: Attagene CIS-FACTORIAL HepG2 Assay for human cAMP Responsive Element (CRE) binding protein 3 (AID 2282926); details: HepG2 CRE cis-reporter, Attagene multiplexed mRNA; actives raise or lower the signal
Summary of the method: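 Cells carrying cis-regulated reporter constructs respond through their own endogenous factors. After 24 h treatment, RNA is reverse-transcribed, amplified, labelled and sized by capillary electrophoresis; up- and down-regulation are both scored against vehicle.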

[12] = target: CCAAT/enhancer-binding protein beta (Homo sapiens) (UniProt P17676); assay: ATG_C_EBP_CIS: Attagene CIS-FACTORIAL HepG2 Assay for human CCAAT/Enhancer Binding Protein (C/EBP) beta (AID 2282927); details: HepG2 Attagene cis-factorial transcription factor reporter; actives raise or lower the signal
Chain of CCAAT/enhancer-binding protein beta (Homo sapiens) (P17676 whole entry, looked up): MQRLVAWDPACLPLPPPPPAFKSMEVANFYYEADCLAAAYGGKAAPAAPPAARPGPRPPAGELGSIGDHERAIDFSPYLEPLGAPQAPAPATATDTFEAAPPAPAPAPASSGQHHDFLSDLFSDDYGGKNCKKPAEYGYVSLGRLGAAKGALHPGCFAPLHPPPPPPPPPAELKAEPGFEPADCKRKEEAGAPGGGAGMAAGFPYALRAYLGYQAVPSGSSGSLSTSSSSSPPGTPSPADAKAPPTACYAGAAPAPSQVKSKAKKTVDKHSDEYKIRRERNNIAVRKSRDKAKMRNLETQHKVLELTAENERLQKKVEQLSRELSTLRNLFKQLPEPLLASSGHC
Summary of the method: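 Endogenous transcription factor activity in human liver HepG2 cells is inferred from induction of a CEBPB-linked reporter mRNA. Exposure lasts 24 h; activity is fitted in both directions relative to DMSO.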

[13] = ATG_CMV_CIS: Attagene CIS-FACTORIAL HepG2 Assay for human CMV (Internal Marker) (AID 2282928); details: HepG2 CMV promoter reporter, transcription factor profiling; actives raise or lower the signal;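 also: endpoint acts as a background internal control marker rather than a target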
Summary of the method: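 Fluorescence intensity of RT-PCR-derived reporter fragments, resolved by capillary electrophoresis, gives the signal. HepG2 liver cells bearing transfected cis-element reporters were treated 24 h; activity in either direction was fit relative to DMSO-treated controls.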

[14] = ATG_DR4_LXR_CIS: Attagene CIS-FACTORIAL HepG2 Assay for human Liver X Receptor (LXR), DR4 submotif (AID 2282929); details: HepG2 Attagene DR4 cis-reporter, mRNA transcription; actives raise or lower the signal
Summary of the method: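 Fluorescence intensity of labelled reporter cDNA fragments, separated by capillary electrophoresis, gives the signal. HepG2 cells bearing cis-regulated reporter constructs were treated 24 h; activity fitted bidirectionally relative to DMSO negative control.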

[15] = ATG_AP_1_CIS: Attagene CIS-FACTORIAL HepG2 Assay for human Activator Protein 1 (AP-1) (AID 2282931); details: HepG2 Attagene cis-factorial AP-1 reporter mRNA; actives raise or lower the signal
Summary of the method: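 Multiplexed HepG2 reporter assay, 24 h dosing. mRNA induction detected by RT-PCR plus capillary electrophoresis. Activity fitted in both directions against DMSO.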

[16] = ATG_AP_2_CIS: Attagene CIS-FACTORIAL HepG2 Assay for human Activator Protein 2 (AP-2) (AID 2282932); details: HepG2 AP-2 cis-reporter, Attagene transcription factor profiling; actives raise or lower the signal
Summary of the method: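 Endogenous transcription factor activity is reported through transfected multiplex reporter constructs in HepG2, after 24 h of compound exposure. Transcripts were quantified by RT-PCR and capillary electrophoresis of fluorescent fragments. Bidirectional fit against DMSO.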

[17] = ATG_BRE_CIS: Attagene CIS-FACTORIAL HepG2 Assay for human Bone Morphogenetic Protein (BMP) Response Element (BRE) (AID 2282933); details: HepG2 BMP response element reporter, Attagene transcription factor profiling; actives raise or lower the signal
Summary of the method: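 Multiplexed cis-reporter assay, HepG2, 24 h exposure. mRNA from reporter units quantified via RT-PCR/CE; DMSO baseline; bidirectional curve fit.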

[18] = target: Retinoic acid receptor alpha (Homo sapiens) (UniProt P10276); assay: ATG_DR5_RAR_CIS: Attagene CIS-FACTORIAL HepG2 Assay for human Retinoic Acid Receptor Alpha (RARE), DR5 submotif (AID 2282934); details: HepG2 Attagene cis-factorial RARE DR5 reporter, mRNA; actives raise or lower the signal;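 also: reporter responds to endogenous RAR alpha beta and gamma in HepG2 not RARA alone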
Chain of Retinoic acid receptor alpha (Homo sapiens) (P10276 whole entry, looked up): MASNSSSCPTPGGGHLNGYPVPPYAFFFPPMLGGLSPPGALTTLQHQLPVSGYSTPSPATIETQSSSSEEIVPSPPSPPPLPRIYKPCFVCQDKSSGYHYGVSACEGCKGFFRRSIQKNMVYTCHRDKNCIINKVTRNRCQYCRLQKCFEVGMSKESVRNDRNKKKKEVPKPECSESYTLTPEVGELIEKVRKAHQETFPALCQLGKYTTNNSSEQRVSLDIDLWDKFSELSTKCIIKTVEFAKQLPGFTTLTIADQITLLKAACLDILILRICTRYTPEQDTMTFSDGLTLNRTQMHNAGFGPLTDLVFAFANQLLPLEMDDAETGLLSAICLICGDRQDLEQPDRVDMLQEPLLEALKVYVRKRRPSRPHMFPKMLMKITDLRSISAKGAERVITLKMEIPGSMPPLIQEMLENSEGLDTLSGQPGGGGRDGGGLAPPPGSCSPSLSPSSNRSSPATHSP
Summary of the method: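 Transient MRTU transfection of HepG2; 24 h compound treatment; TriZol RNA, oligo(dT) RT, PCR, FAM labelling, capillary electrophoresis. Bidirectional fit vs DMSO. Endogenous TF activity at DR5 RARE.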

[19] = target: Transcription factor E2F1 (Homo sapiens) (UniProt Q01094); assay: ATG_E2F_CIS: Attagene CIS-FACTORIAL HepG2 Assay for human E2F Transcription Factor 1 (AID 2282935); details: HepG2 Attagene cis-reporter, E2F reporter RNA transcripts; actives raise or lower the signal
Chain of Transcription factor E2F1 (Homo sapiens) (Q01094 whole entry, looked up): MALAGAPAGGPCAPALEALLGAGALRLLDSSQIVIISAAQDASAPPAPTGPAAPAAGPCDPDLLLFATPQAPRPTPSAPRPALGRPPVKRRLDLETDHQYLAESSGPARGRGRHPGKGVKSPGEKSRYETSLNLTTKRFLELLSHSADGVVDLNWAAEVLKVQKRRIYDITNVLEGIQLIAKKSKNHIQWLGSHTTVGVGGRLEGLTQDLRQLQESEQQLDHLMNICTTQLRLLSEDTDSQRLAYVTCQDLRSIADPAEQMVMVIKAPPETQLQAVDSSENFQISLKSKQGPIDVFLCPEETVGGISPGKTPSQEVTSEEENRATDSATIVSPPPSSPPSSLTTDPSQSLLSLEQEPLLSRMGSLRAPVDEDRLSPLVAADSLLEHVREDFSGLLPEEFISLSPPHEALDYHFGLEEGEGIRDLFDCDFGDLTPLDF
Summary of the method: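 Gain or loss of reporter transcript, fitted against DMSO, reflects E2F1-driven transcription. Transiently transfected HepG2 dosed 24 h before RNA isolation. Quantified by fluorescent RT-PCR products separated by capillary electrophoresis.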

[20] = target: Aryl hydrocarbon receptor (Homo sapiens) (UniProt P35869); assay: ATG_Ahr_CIS: Attagene CIS-FACTORIAL HepG2 Assay for human Aryl Hydrocarbon Receptor (Ahr) (AID 2282930); details: HepG2 AhR cis-factorial reporter transcription; actives raise or lower the signal
Chain of Aryl hydrocarbon receptor (Homo sapiens) (P35869 whole entry, looked up): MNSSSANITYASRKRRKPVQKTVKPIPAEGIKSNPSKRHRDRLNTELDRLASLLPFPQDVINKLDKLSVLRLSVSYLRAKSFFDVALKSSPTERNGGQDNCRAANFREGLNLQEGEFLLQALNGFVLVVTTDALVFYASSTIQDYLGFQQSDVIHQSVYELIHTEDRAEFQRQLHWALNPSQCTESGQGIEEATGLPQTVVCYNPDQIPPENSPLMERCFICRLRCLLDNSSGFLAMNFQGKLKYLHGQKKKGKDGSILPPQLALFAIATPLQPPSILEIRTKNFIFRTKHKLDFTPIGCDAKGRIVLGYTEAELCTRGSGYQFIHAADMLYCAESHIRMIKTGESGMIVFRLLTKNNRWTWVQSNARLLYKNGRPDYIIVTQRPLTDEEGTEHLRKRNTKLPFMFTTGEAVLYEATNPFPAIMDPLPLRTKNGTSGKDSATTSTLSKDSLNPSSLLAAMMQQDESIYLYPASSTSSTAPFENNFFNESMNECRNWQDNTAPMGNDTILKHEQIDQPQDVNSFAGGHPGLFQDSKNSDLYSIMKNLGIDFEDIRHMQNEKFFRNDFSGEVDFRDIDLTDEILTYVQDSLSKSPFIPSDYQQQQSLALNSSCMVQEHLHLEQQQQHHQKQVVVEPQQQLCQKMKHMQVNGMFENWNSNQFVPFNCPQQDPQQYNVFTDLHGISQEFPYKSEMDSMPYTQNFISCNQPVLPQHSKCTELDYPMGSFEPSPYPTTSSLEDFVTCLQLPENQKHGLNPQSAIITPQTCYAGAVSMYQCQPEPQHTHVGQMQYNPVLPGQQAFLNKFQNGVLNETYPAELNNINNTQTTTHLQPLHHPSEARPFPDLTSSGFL
Summary of the method: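 Transient MRTU transfection of HepG2 → 24 h compound exposure → total RNA, oligo(dT) RT → PCR, 6-FAM extension, HpaI cut → CE fluorescence. DMSO = baseline; bidirectional curve fit.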

SMILES: CC(C)N(C(=O)SCC(Cl)=C(Cl)Cl)C(C)C
- outcome [1]: inactive
- outcome [2]: inactive
- outcome [3]: inactive
- AC50 [4]: 99.5 µM (active)
- outcome [5]: inactive
- outcome [6]: inactive
- outcome [7]: inactive
- outcome [8]: inactive
- outcome [9]: inactive
- outcome [10]: inactive
- AC50 [11]: 15.6 µM (active)
- AC50 [12]: 10.8 µM (active)
- outcome [13]: inactive
- outcome [14]: inactive
- outcome [15]: inactive
- outcome [16]: inactive
- outcome [17]: inactive
- AC50 [18]: 29.1 µM (active)
- outcome [19]: inactive

SMILES: CC(C)=CC1C(C(=O)OCN2C(=O)C3=C(CCCC3)C2=O)C1(C)C (stereo unspecified)
- outcome [1]: inactive
- outcome [2]: inactive
- outcome [3]: inactive
- outcome [4]: inactive
- AC50 [5]: 99.3 µM (active)
- outcome [6]: inactive
- outcome [7]: inactive
- outcome [8]: inactive
- outcome [9]: inactive
- outcome [10]: inactive
- AC50 [11]: 38.4 µM (active)
- AC50 [12]: 10.9 µM (active)
- outcome [13]: inactive
- AC50 [14]: 73.6 µM (active)
- outcome [20]: inactive
- AC50 [15]: 71.2 µM (active)
- outcome [16]: inactive
- AC50 [17]: 50 µM (active)
- outcome [19]: inactive

SMILES: CCOP(=O)(OCC)Oc1cc(C)nc(C(C)C)n1
- outcome [1]: inactive
- outcome [2]: inactive
- outcome [3]: inactive
- outcome [4]: inactive
- outcome [5]: inactive
- outcome [6]: inactive
- outcome [7]: inactive
- outcome [8]: inactive
- outcome [9]: inactive
- outcome [10]: inactive
- outcome [11]: inactive
- outcome [12]: inactive
- outcome [13]: inactive
- outcome [14]: inactive
- outcome [20]: inactive
- outcome [15]: inactive
- outcome [16]: inactive
- outcome [17]: inactive
- outcome [19]: inactive

SMILES: CNC(=O)Oc1cccc2c1OC(C)(C)O2
- AC50 [1]: 97 µM (active)
- outcome [2]: inactive
- outcome [3]: inactive
- outcome [4]: inactive
- AC50 [5]: 99.4 µM (active)
- outcome [6]: inactive
- outcome [7]: inactive
- outcome [8]: inactive
- AC50 [9]: 56.7 µM (active)
- outcome [10]: inactive
- AC50 [11]: 50 µM (active)
- AC50 [12]: 19.3 µM (active)
- AC50 [13]: 35.9 µM (active)
- outcome [14]: inactive
- outcome [20]: inactive
- AC50 [15]: 61 µM (active)
- outcome [16]: inactive
- AC50 [17]: 42 µM (active)
- outcome [19]: inactive
